Experimental data reported in PubChem BioAssay.
Unmarked numbers belong to inactive results. The source made the active and inactive calls.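 Rule for the calls: active = thallium flux through the channel raised or lowered by more than 3 SD from vehicle-only wells, actives on both sides; inactive = the rest.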

What follows are molecules tested against Calcium-activated potassium channel subunit alpha-1 (Homo sapiens) + Leucine-rich repeat-containing protein 26 (Homo sapiens) (UniProt Q12791+Q2I0M4) (assay: modulators of BK channel variants, profiling panel, selectivity assay, cell-based, U2OS BacMam, thallium flux, beta subunits (AID 1259406;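 note: initial slope of Thallos dye fluorescence rise after thallium is added; log ratio against the mean of 0.3% DMSO vehicle wells on the same plate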)). Conditions: F380Y/Slo1WT/gamma1, at 30 µM.
Chain of Calcium-activated potassium channel subunit alpha-1 (Homo sapiens) + Leucine-rich repeat-containing protein 26 (Homo sapiens) (Q2I0M4 whole entry, looked up, one chain of several): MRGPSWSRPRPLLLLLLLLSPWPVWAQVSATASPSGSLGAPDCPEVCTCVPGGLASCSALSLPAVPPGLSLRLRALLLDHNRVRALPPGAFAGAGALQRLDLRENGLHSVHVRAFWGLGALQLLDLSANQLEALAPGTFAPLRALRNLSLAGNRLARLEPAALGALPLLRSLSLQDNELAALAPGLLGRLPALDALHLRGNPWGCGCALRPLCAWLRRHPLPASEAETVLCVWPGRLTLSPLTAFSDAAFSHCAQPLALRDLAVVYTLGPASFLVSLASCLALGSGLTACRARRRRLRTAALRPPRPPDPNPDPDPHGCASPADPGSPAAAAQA

| Compound | log fold change Tl+ flux |
| --- | --- |
| N#Cc1ccc(NCCc2ccccn2)c([N+](=O)[O-])c1 | -0.00295 |
| Cc1cc(CNCC(O)C(F)(F)F)no1 (stereo not given) | 0.018 |
| CSC(NCc1cccnc1)=C(C#N)S(=O)(=O)c1ccc(Cl)cc1 | 0.0179 |
| Cc1c(C(=O)Nc2ccc(N3CCOCC3)c(Cl)c2)cnn1-c1ccc(F)cc1 | -0.0278 |
| Cc1nc(C)c(C(=O)O)c(-c2ccsc2)c1C(=O)O | 0.0233 |
| CCCCCCCCCCCC(=O)N1CC(=O)NC(=O)C1 | 0.0655 |
| Cc1cccc(N=Cc2cc(Cl)cc(Cl)c2O)c1C | 0.078 |
| Cc1ccc(I)cc1[N+](=O)[O-] | 0.0293 |
| Cc1ccccc1C=C1N=C(c2ccccc2)OC1=O | -0.00351 |
| O=C(NNc1c(Cl)cccc1Cl)c1csc(Cc2c(Cl)cccc2Cl)n1 | -0.0234 |
| CCSc1n[nH]c(=S)s1 | -0.0169 |
| COc1cc(C(F)(F)F)nc2ccc(C#CCOC(=O)Nc3cccc(Cl)c3)cc12 | -0.0274 |
| CC12CCC(c3c1nn(-c1ccccc1)c3C(F)(F)F)C2(C)C (stereo not given) | 0.00466 |
| COC(=O)C1=C(C)NC(C)=C(C(=O)OC)C1c1ccccc1 | 0.0229 |
| O=C(C(=NN=Cc1ccc2c(c1)OCO2)c1ccccc1)c1ccccc1 | -0.0678 |
| COc1ccc(Cl)cc1N1C(=O)C=C(c2ccccc2)C1=O | 0.00342 |
| O=c1[nH]nc(N2CCSCC2)[nH]1 | -0.0239 |
| Clc1ccc(-c2nc(-c3cnccn3)no2)cc1 | -0.00021 |
| NNC(=O)Cc1csc2nc(-c3ccccc3)nn12 | -0.0179 |
| CN(C)C=Nc1cc(Cl)c(-n2cccc2)cc1Oc1ccc(Cl)cc1 | 0.0223 |

| Compound | log fold change Tl+ flux |
| --- | --- |
| Oc1ccccc1C=NCCN=Cc1ccccc1O | 0.00734 |
| CC(C)(C)OC(=O)N1CCC(c2nc(-c3ccc(Cl)s3)cs2)CC1 | -0.0565 |
| O=S(=O)(Cc1nc(-c2ccc3c(c2)OCCO3)cs1)c1ccccn1 | -0.0733 |
| Cn1c(SCCS(=O)(=O)c2ccc(OC(F)(F)F)cc2)nnc1C(F)(F)F | -0.00452 |
| Cc1ccc(S(N)(=O)=O)c(I)c1 | -0.0495 |
| O=C(Nc1ccc(OC(F)(F)F)cc1)OC1CN(C(c2ccccc2)c2ccccc2)C1 | -0.134 (active) |
| CCN1CCC(O)(C#Cc2ccccc2)CC1 | 0.00398 |
| COC(=O)c1ccc(C=Cc2cccc(Cl)c2)s1 | -0.421 (active) |
| CCc1[nH]c(=S)[nH]c(=O)c1C#N | 0.0111 |
| O=C(CC1SC(=NC2CC3C=CC2C3)NC1=O)Nc1ccccc1Cl (stereo not given) | -0.0156 |
| O=S(=O)(Cc1nc(C=Cc2cc(C(F)(F)F)cc(C(F)(F)F)c2)no1)c1ccc(Cl)cc1 | 0.00425 |
| O=C1CSC(=S)N1N=Cc1cccnc1 | 0.0179 |
| O=C(NC1CCSC1)c1ccccc1NS(=O)(=O)c1ccccc1 (stereo not given) | -0.0334 |
| CCOC(=O)c1nn(-c2ccc(C(C)(C)C)cc2)c(=O)c(C#N)c1C | -0.15 (active) |
| O=C(NNC(=O)c1ccc2nonc2c1)c1cccc(C(F)(F)F)c1 | -0.0024 |
| CCOC(=O)C(C)Oc1ccc(NS(=O)(=O)c2cc(OC)ccc2OC)cc1Cl (stereo not given) | -0.0848 |
| O=C(Nc1ccc(-n2ccc(C(F)(F)F)n2)cc1)C1=Cc2cc(Cl)ccc2OC1 | -0.106 |
| CC(=O)c1sc(SCc2ccc(Cl)cc2)c2c1CC(C)(C)CC2=O | -0.0796 |
| Cc1cc(-c2nn(C)c(=O)c3ccccc23)cc(C)c1O | -0.0365 |
| Cn1ncc2ccccc2c1=O | -0.0763 |

What follows are molecules tested on R275C in the same assay as above. Conditions: at 30 µM.

| Compound | log fold change Tl+ flux |
| --- | --- |
| N#Cc1ccc(NCCc2ccccn2)c([N+](=O)[O-])c1 | -0.00307 |
| Cc1cc(CNCC(O)C(F)(F)F)no1 (stereo not given) | 0.0241 |
| CSC(NCc1cccnc1)=C(C#N)S(=O)(=O)c1ccc(Cl)cc1 | 0.0549 |
| Cc1c(C(=O)Nc2ccc(N3CCOCC3)c(Cl)c2)cnn1-c1ccc(F)cc1 | -0.00699 |
| Cc1nc(C)c(C(=O)O)c(-c2ccsc2)c1C(=O)O | 0.0307 |
| CCCCCCCCCCCC(=O)N1CC(=O)NC(=O)C1 | -0.0151 |
| Cc1cccc(N=Cc2cc(Cl)cc(Cl)c2O)c1C | 0.0221 |
| Cc1ccc(I)cc1[N+](=O)[O-] | 0.0178 |
| Cc1ccccc1C=C1N=C(c2ccccc2)OC1=O | -0.000743 |
| O=C(NNc1c(Cl)cccc1Cl)c1csc(Cc2c(Cl)cccc2Cl)n1 | 0.0148 |
| CCSc1n[nH]c(=S)s1 | 0.0305 |
| COc1cc(C(F)(F)F)nc2ccc(C#CCOC(=O)Nc3cccc(Cl)c3)cc12 | -0.0392 |
| CC12CCC(c3c1nn(-c1ccccc1)c3C(F)(F)F)C2(C)C (stereo not given) | 0.00439 |
| COC(=O)C1=C(C)NC(C)=C(C(=O)OC)C1c1ccccc1 | 0.00578 |
| O=C(C(=NN=Cc1ccc2c(c1)OCO2)c1ccccc1)c1ccccc1 | -0.163 (active) |
| COc1ccc(Cl)cc1N1C(=O)C=C(c2ccccc2)C1=O | -0.0171 |
| O=c1[nH]nc(N2CCSCC2)[nH]1 | 0.0133 |
| Clc1ccc(-c2nc(-c3cnccn3)no2)cc1 | 0.00752 |
| NNC(=O)Cc1csc2nc(-c3ccccc3)nn12 | 0.0143 |
| CN(C)C=Nc1cc(Cl)c(-n2cccc2)cc1Oc1ccc(Cl)cc1 | -0.0532 |

| Compound | log fold change Tl+ flux |
| --- | --- |
| Oc1ccccc1C=NCCN=Cc1ccccc1O | 0.0166 |
| CC(C)(C)OC(=O)N1CCC(c2nc(-c3ccc(Cl)s3)cs2)CC1 | -0.00778 |
| O=S(=O)(Cc1nc(-c2ccc3c(c2)OCCO3)cs1)c1ccccn1 | -0.0303 |
| Cn1c(SCCS(=O)(=O)c2ccc(OC(F)(F)F)cc2)nnc1C(F)(F)F | 0.0189 |
| Cc1ccc(S(N)(=O)=O)c(I)c1 | 0.0442 |
| O=C(Nc1ccc(OC(F)(F)F)cc1)OC1CN(C(c2ccccc2)c2ccccc2)C1 | -0.0449 |
| CCN1CCC(O)(C#Cc2ccccc2)CC1 | -0.00643 |
| COC(=O)c1ccc(C=Cc2cccc(Cl)c2)s1 | -0.198 (active) |
| CCc1[nH]c(=S)[nH]c(=O)c1C#N | 0.0263 |
| O=C(CC1SC(=NC2CC3C=CC2C3)NC1=O)Nc1ccccc1Cl (stereo not given) | 0.0384 |
| O=S(=O)(Cc1nc(C=Cc2cc(C(F)(F)F)cc(C(F)(F)F)c2)no1)c1ccc(Cl)cc1 | 0.0144 |
| O=C1CSC(=S)N1N=Cc1cccnc1 | 0.0256 |
| O=C(NC1CCSC1)c1ccccc1NS(=O)(=O)c1ccccc1 (stereo not given) | -0.153 (active) |
| CCOC(=O)c1nn(-c2ccc(C(C)(C)C)cc2)c(=O)c(C#N)c1C | -0.52 (active) |
| O=C(NNC(=O)c1ccc2nonc2c1)c1cccc(C(F)(F)F)c1 | 0.0381 |
| CCOC(=O)C(C)Oc1ccc(NS(=O)(=O)c2cc(OC)ccc2OC)cc1Cl (stereo not given) | -0.0618 |
| O=C(Nc1ccc(-n2ccc(C(F)(F)F)n2)cc1)C1=Cc2cc(Cl)ccc2OC1 | -0.0271 |
| CC(=O)c1sc(SCc2ccc(Cl)cc2)c2c1CC(C)(C)CC2=O | 0.014 |
| Cc1cc(-c2nn(C)c(=O)c3ccccc23)cc(C)c1O | 0.0132 |
| Cn1ncc2ccccc2c1=O | -0.0283 |
